Reference: PubChem BioAssay AID1508600 (Functional Genomics Laboratory (NCATS/FGL), 2020)
The whole screen tested about 53,000 sequences, of which about 3,700 (7%) were called active. This is one part of a sample in which actives are shown more often than they occur. Unmarked numbers belong to inactive results.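 Rule for the calls: active = gene knockdowns whose robust z-score for IL-1 alpha signal is at least 2 or at most -2, so actives lie on both sides; inactive = the rest.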

assay: Components of the Cytosolic LPS Sensing Pathway: Gene Identification via Genome-wide siRNA Screen; settings: RAW264.7 macrophages, IL-1a HTRF, actives lie on both sides, screened at 100 nM (by protocol), cells primed 5 h with Pam3CSK4 first;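 note: robust z of the log signal after scaling to non-targeting control siRNA wells of the plate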
How it was run: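 Three distinct siRNAs per gene were tested singly at 100 nM in RAW264.7 macrophages. Following Pam3CSK4 priming and 24 hour LipidA transfection, IL-1a secretion was read by HTRF.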

| Sequence | z-score |
| --- | --- |
| GGGCACCUAGUUUCCAUGATT against Cox7b | -0.385 |
| GGAAGAAGCAGAAGAACAUTT against Rpl12 | 2.55 (active) |
| GGCCUAGGGAAAGCUAUGGTT against Nat8f3 | -2.57 (active) |
| GGACUUCUCUGGGACUUCATT against Syt9 | 0.406 |
| GGAGAUCCGAGUGAGGAAUTT against Eif3b | 2.91 (active) |
| CCUUGAUACCUUUCCAUGUTT against 9130008F23Rik | -0.68 |
| CAUCGUGUGAAACUGGAGATT against Carmil3 | 0.608 |
| GCAAACGGACACUUGGAAUTT against Hmx1 | -0.9 |
| GCACAUUCAUAGGAGUACCTT against Vmn1r237 | 0.371 |
| GCCAUCUUCGGUCAACUCUTT against Olfr969 | -2.87 (active) |
| GGAGCUUCUCAUGACCUUUTT against Mettl21e | 0.307 |
| GGCUUUCCAGAAGACAGAATT against Cyp2s1 | 0.469 |
| GGAACUUCAUUGAACUAUGTT against Trmt2b | -0.363 |
| CCCGCAACAAUAAACCUGATT against Yif1b | -1.36 |
| GGCAUAACCAAAAGAAAGUTT against 4933427E11Rik | 0.648 |
| GGCACUUCAACAGCAGUUATT against Cep295 | -1.27 |
| GGGCAAACUCUAGAGCUACTT against Pdgfrl | -0.0578 |
| GGAAGUGGCCUUAAAGUAUTT against Arhgef37 | -1.67 |
| GCAAAUCCCAGCUCAAUGUTT against Zfp810 | -1.65 |
| GGGCUAGAGGAAAACGAAATT against Crot | 1.64 |
| GGUUUGAACUUCAGCAACUTT against Adam15 | -2.17 (active) |
| GCUAAAGUGAGCAGCGGGATT against Gipc3 | 0.218 |

| Sequence | z-score |
| --- | --- |
| CCUCAUUCAGGGAGUUCCATT against 2200002J24Rik | -1.52 |
| GGUCAUGCAGGUUUUGAAUTT against Snd1 | 1.9 |
| GGAUGAGCAUAAAAGUCCUTT against Atf7ip | -0.536 |
| GGCCUUCUAAAGCUGUGAUTT against 6330403K07Rik | -2.7 (active) |
| GGUUUUUCUUCUGCUGGUGTT against Olfr1256 | 1.64 |
| GGAAGCGGGAGAUAGAGGATT against Xpo6 | -0.108 |
| GCAGACAAAGAUCCUAUGCTT against Atp2b3 | -2.27 (active) |
| GCCUUGGACUGCUUUGGAUTT against Dync1li1 | -0.379 |
| GCUGAUGGACAAAUUCCACTT against Rapgef1 | 0.505 |
| GGAGGCUGCAAUAGAGGAGTT against Defa20 | 1.23 |
| GCUACAGUAGUAAGACUAATT against Usp53 | 2.67 (active) |
| CCCUUAAUAAAGAAGGGACTT against Atg9a | 0.961 |
| GAUAAUUUGCACAUCCUCUTT against Nrn1l | -0.999 |
| GCAGAUCAAUGGAUUCACCTT against Olfr57 | -1.51 |
| GGCAAACCUGCUUCUGCUATT against Prss52 | -1.27 |
| GCCUUUGUGGACCAUCCAATT against Thy1 | -0.954 |
| GCAGUUACGUUAGUUAAUATT against Plekha1 | 1.1 |
| GGCCUUACCAAAUGGAAGUTT against Ifih1 | 2.89 (active) |
| GCAUCGUUAUGCGCCUCACTT against Neurog2 | 0.297 |
| GGUUUAUGACAAACUGAAATT against Enpp4 | -0.0826 |
| GCCAUAGGCUCAUCUUUACTT against Ankib1 | -1.61 |
| GGAUCCUGGUCCAAACUUUTT against Atraid | -1.52 |

| Sequence | z-score |
| --- | --- |
| GGAACUUUUCAUCCUGAAGTT against Fgl1 | 0.0919 |
| GGUCAAGUAACAUGGUUUGTT against Rundc3b | 0.282 |
| CCCAGGUUCCGGAGAACAATT against Abcc5 | 2.14 (active) |
| GACUGCUUCCUUCUGACUGTT against Olfr399 | -0.575 |
| GCCACGUCUAAGUAUCAUUTT against Col6a1 | -0.377 |
| GGUCAUACUCUAAUCGGACTT against Ctss | 0.672 |
| GGCAGCUAAACUGUGUUAUTT against Tex11 | -1.36 |
| GCUAAGACUCUUGAAUCAGTT against Zfp280d | 3.72 (active) |
| GGUUGUCUUCAACACCAAATT against Lgals7 | -0.147 |
| CCCAGCAGAAUAACUGCCATT against Pantr1 | 2.55 (active) |
| GGGAAUCAUGAUAUGUUUCTT against Tmem186 | -0.217 |
| GGCUUUGAUGUCAGCACUGTT against Ngrn | 0.247 |
| CCAGGAUUGAUUUAGAAAATT against BC107364 | 1.29 |
| GCAGCUUGCUUGAUUCAAGTT against Iqcb1 | 0.424 |
| GGGAUACUCCAAGUUCCAUTT against Muc4 | 2.85 (active) |
| CCAAGAAUGCCCAGCAAGUTT against E4f1 | 2.39 (active) |
| GGAGAAAAUACAACUGUGATT against Ctrc | -1.05 |
| GGUAAGUGGAGGUAUUCUUTT against Egln1 | 2.28 (active) |
| CGCCAUGUUUAACAAAUUGTT against Limk2 | -2.22 (active) |
| CCAUCCUAGCUGUGGUAAGTT against Olfr554 | 1.32 |
| GCACCUAGAUUGAUCAUAGTT against Olfr1183 | -0.894 |
| CCAGUGGUCAUUCUUGUCUTT against Olfr1076 | 0.314 |

| Sequence | z-score |
| --- | --- |
| GCGGUUAGCACAAUGUGAATT against Ppp2cb | -0.577 |
| GGCACAGACUAAGGUAUAGTT against Adra2c | -1.51 |
| GGGUGAAGAGAGAUGAAAATT against Krt82 | 1.64 |
| GCUACAUAAUUCCGAAGUUTT against Fmr1 | 2.23 (active) |
| GAACCCUCAUGAGGGUUACTT against C1ql1 | 0.177 |
| GCUUACUACCAUUGGGAAUTT against Samt2 | 1.65 |
| GGAAAUAAACAAGUCCCACTT against Urm1 | 0.465 |
| GCGAUUGUGCUUUUGAGCCTT against Tanc2 | 1.97 |
| GGAUCCCAAGUUCAAAGCCTT against Rfxap | 2.07 (active) |
| GGAGAGAAAGAAUUUCAUCTT against Chordc1 | 0.185 |
| GGCGGAGUUUUUAAUACUCTT against Upb1 | 1.79 |
| GCACACCCAAUGCUCUAAGTT against Nprl3 | 1.25 |
| GGUCAAUAUUCUUAUGUCCTT against S1pr3 | 0.245 |
| GGUAUAUCCCUCACAAAAGTT against Dnah2 | -1.69 |
| GGAACAGCAGCUUCCCUAATT against 4930555G01Rik | -0.0144 |
| GGACUCCUUCCACCACAAUTT against Aifm2 | -0.2 |
| CCAAUAAAAUUGGUGUUCCTT against H13 | 0.18 |
| GGAAGCUGAAGGUUUGCCATT against Wipi2 | -0.529 |
| GGCUAGAAUGCACAUUUUATT against Tmem65 | -1.26 |
| GGUAUGCAACCUUGCCUUUTT against Coa3 | 0.945 |
| GCUCAAUUGUGGAGCAGUCTT against Cd5l | -0.247 |
| GCAUAACUCCCAUCCAUAGTT against Glra2 | -0.622 |

| Sequence | z-score |
| --- | --- |
| GGUAUUGAUGCCAAAUUAATT against Plekha5 | 1.38 |
| AUUUCUGUAAGGCAAAUGUTT against Olfr970 | -0.454 |
| GGUGAAUGUAUAAGUUAUGTT against Icam1 | 1 |
| GCUAAGGACUCAGCAAAACTT against Coq5 | 0.733 |
| GGGAUAGUGUUCCUUAUCUTT against Neu1 | -2.6 (active) |
| GGAACAAAAACUGGUGCGCTT against Emilin2 | 2.07 (active) |
| GGUACAAAGCCAUUGUACGTT against Grpr | -0.381 |
| GGAAGUAUUUCACAUGUGATT against Dctn1 | -0.299 |
| GGUCUGGAUGCUUUAGAAUTT against Fam114a1 | -0.373 |
| GGUUCAGUGCUUUGUGUUCTT against Il2rg | -0.541 |
| GGAAUGUUUCUUUAUCACATT against Slc35e4 | -0.837 |
| GGAGUAGCAGAGCUUCUGGTT against S100a8 | 0.642 |
| GGACAUGGAUCAAAGUUCATT against Zfp40 | -0.645 |
| GGACAUUAACGAGCUGAACTT against Ube2m | 0.67 |
| GGGUUUUGAAAGAGGAAAATT against Osbpl8 | 1.52 |
| GGAUGUGAAAUUCAAGCUUTT against Dhx34 | -0.457 |
| GGAGUACGAAUUCCUCACUTT against Arhgdib | -0.0475 |
| GGAACUGGACAAGGACGAUTT against Arhgdia | 1.17 |
| CGCUGCUUUUCCUAGCAGATT against Orai1 | 0.194 |
